Calls of active or inactive are those of the source. Calls come from the whole dose curve; as a rule, active = well fitted inhibition curve with a large enough effect; inactive = flat fitted curve, though single readings scatter.
Target: Tyrosine-protein kinase Yes (Homo sapiens) (UniProt P07947)
Experiment: qHTS for small molecule inhibitors of Yes1 kinase: Confirmatory screen on the cherrypicks
Settings: Recombinant Yes1, ADP-Glo luminescence, poly(E4Y) substrate
Text: The Src family of non-receptor protein tyrosine kinases contains nine members, including Yes1, Src, Fyn, Lyn, and […]. These kinases have important roles in a variety of cellular functions, such as cell proliferation, survival, and differentiation. Src, the most well characterized member of this family, has been previously identified as a proto-oncogene. […] In melanoma, it has been shown that Yes1, and not other family members, such as Src, is functionally involved in the malignant phenotype. Additionally, a recent study examining the downregulation of Yes1 by shRNA found significant effects on cell survival/growth for basal-like and Her2-positive breast cancers. Despite the potential for Yes1 to be a target for the above-described cancers, there are very few reports on the identification of potent and selective inhibitors of Yes1 kinase. Antagonists of Yes1 would further elucidate Yes1 biology and help to confirm whether Yes1 is a viable target for therapeutic intervention in a variety of cancers. A compound that inhibits Yes1 could be important for the treatment of various cancers in which Yes1 is highly expressed and can also be used as a tool compound to help further elucidate Yes1 biology. To that end, we have developed a sensitive HTS biochemical assay for Yes1 activity. This assay was screened against several small compound libraries to look for modulators of activity. Inhibition is the desired output for this assay. NIH Molecular Libraries Probe Production Centers Network [MLPCN] NIH Chemical Genomics Center [NCGC] MLPCN Grant: MH084681
Two microliter of Yes1 enzyme (columns 1-2, 5-48; Millipore, Billerica, MA) are dispensed into Greiner, white solid-bottom 1536-well assay plates; columns 3 and 4 receive buffer without Yes1 as a control for maximum inhibition. Compounds (23 nL) are then transferred via Kalypsys pin tool equipped with 1536-pin array (10 nL slotted pins, V&P Scientific, San Diego, CA). The library compounds are in columns 5-48 and columns 1-4 serve as controls with DMSO in columns 1, 3 and 4 and 10 mM 1:3 fold serial of dasatinib in column 2. Following addition of compound and a 20 minute incubation, 1 uL of substrate (ATP and poly-E4Y from Sigma-Aldrich, St. Louis, MO) is added, and the biochemical reaction is allowed to progress for 60 minutes at room temperature. The production of ADP is then quantified by the ADP-Glo Kit (Promega, Madison, WI). First, 2 uL of the first kit reagent is added, and the reaction is incubated for 45 minutes; then, 4 uL of the second kit reagent are added and the reaction is incubated for 30 minutes at which time the luminescence is read on a Viewlux plate reader (Perkin-Elmer, Waltham, MA). The final concentration of reagents in the reaction are 4 nM Yes1, 0.1 mM ATP, 100 uM EGTA, 10 mM MgCl2, 0.3 mg/mL poly(E4Y), 50 mM Tris pH 7.5, 1 mM DTT, 150 mM NaCl, 0.01% Brij-35, and 5% glycerol. Data are normalized to DMSO-treated control columns with (maximum signal) and without (minimum signal) enzyme.

Chain of Tyrosine-protein kinase Yes (Homo sapiens) (P07947 whole entry, looked up): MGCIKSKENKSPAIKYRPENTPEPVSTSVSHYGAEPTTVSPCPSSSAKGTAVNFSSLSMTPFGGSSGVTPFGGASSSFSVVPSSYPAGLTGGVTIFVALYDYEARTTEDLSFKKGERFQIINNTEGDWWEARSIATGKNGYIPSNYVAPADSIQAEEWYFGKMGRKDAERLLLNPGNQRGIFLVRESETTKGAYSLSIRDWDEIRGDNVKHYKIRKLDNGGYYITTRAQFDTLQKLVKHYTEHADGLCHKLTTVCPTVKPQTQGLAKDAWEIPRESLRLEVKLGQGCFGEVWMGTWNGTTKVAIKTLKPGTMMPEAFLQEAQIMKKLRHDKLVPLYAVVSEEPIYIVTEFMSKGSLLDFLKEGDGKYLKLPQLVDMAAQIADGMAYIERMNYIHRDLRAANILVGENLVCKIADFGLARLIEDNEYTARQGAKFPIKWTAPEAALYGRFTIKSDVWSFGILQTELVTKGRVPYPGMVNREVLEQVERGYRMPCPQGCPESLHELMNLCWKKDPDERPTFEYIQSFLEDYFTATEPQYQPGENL

Potency, active:
Cc1ccc(C(=O)Nc2cccc(C(F)(F)F)c2)cc1-c1ccc2nc(NCCN3CCOCC3)ncc2c1 0.7 nM, CC(C)Oc1cc(Nc2nc(N[C@@H](C)c3ccc(F)cn3)ncc2Cl)[nH]n1 39.1 nM, CCN(CC)CCOc1ccc(Nc2ncc3cc(-c4c(Cl)cccc4Cl)c(=O)n(C)c3n2)cc1 0.4 nM, CC(NCc1ccc2c(c1)nc(NC(=O)c1ccc(-c3cn[nH]c3)s1)n2CC(C)(C)O)C(C)(C)C (stereo unspecified) 1.7 nM, CN1CCC(CNc2ccc3ncc(-c4cccc(OC(F)(F)F)c4)n3n2)CC1 2770 nM, NC(=O)Nc1cc(-c2ccc(CN3CCOCC3)c(F)c2)sc1C(=O)N[C@H]1CCCNC1 1.7 nM
